TRb-SRC2 inh: qHTS for Inhibitors of the Interaction of Thyroid Hormone Receptor and Steroid Receptor Coregulator 2; AID 1469, 2008; TRbeta-SRC2 peptide binding, fluorescence polarization; receptor liganded with 1 µM T3; 280,000 compounds, 0.065% hits; Potency, µM (series often up to 106 µM), for the others: at the highest dose activity change, negative = inhibition, actives largely listed as inhibitors; Thyroid hormone receptor beta (Homo sapiens), P10828;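 also: plate controls were bound peptide for no effect and peptide without receptor for full effect; nearly all actives have a fitted effect of over 50% in size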
Target sequence (P10828 whole entry, looked up): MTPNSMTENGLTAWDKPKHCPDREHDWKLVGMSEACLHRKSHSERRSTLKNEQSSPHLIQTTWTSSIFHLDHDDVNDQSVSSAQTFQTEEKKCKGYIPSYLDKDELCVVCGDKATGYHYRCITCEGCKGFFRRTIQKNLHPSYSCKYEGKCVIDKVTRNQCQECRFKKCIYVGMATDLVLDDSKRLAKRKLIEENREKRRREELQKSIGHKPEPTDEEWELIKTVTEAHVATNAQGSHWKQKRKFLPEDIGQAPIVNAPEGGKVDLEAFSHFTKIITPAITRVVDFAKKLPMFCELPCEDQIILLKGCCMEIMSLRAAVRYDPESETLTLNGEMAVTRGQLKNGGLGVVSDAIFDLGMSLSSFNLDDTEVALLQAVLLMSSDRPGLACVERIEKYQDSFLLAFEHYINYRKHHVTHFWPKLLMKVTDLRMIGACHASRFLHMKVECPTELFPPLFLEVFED
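Polarization signal, normalized between peptide-alone and full complex controls, measured compound effects on T3-liganded human TRb LBD (0.6 uM) binding 20 nM Texas Red SRC2 peptide after 5 hr.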
Tau fluor cs: Counterscreen qHTS for Inhibitors of Tau Fibril Formation, Fluorescence Polarization; tau K18 P301L Alexa594 fluorescence, heparin fibrillization; Potency, µM (titrated, usually from 57.7 µM), without a hit: top-dose activity change, negative = decrease; 280,000 compounds, 0.93% hits; AID 1463, 2008; also: nearly all actives have a fitted effect of over 55% in size
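Human tau K18 P301L (15 uM unlabeled, 0.24 uM Alexa 594-labeled) in 100 mM sodium acetate pH 7 with 20 uM heparin, 6 hr at 37 C. ThT 30 uM added, 1 hr ambient; Alexa 594 FP and total fluorescence read at 555/632 nm.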
TexasRed fluor: Total Fluorescence Counterscreen for Inhibitors of the Interaction of Thyroid Hormone Receptor and Steroid Receptor Coregulator 2; TRb/SRC2 Texas Red total fluorescence interference; Potency, µM (highest dose often 106 µM), for the others: top-dose fluorescence change, negative = quenching; 280,000 compounds, 0.29% hits; active = well fitted curve in either direction with a large enough effect; inconclusive = small, poorly fitted or top-dose-only effect
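Flags fluorescent or light-absorbing compounds by total fluorescence, S + 2P, at 555 nm excitation and 632 nm emission. Mixture: 20 nM Texas Red SRC2 peptide, 0.6 uM human TRb LBD, 1 uM T3, 5% DMSO; compound exposure 5 h at ambient temperature.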
Tau fibril FP: qHTS for Inhibitors of Tau Fibril Formation, Fluorescence Polarization; AID 1468, 2008; Microtubule-associated protein tau (Homo sapiens), P10636; Potency, µM (series often up to 57.7 µM), for inactives: at the highest dose activity, negative = inhibition, hits mostly inhibitors; K18 P301L tau heparin fibrillization, Alexa594 FP, 6 h; 280,000 compounds, 0.39% hits; also: nearly all actives have a fitted effect of over 55% in size
Target sequence (P10636 561-689 P618L limits assumed): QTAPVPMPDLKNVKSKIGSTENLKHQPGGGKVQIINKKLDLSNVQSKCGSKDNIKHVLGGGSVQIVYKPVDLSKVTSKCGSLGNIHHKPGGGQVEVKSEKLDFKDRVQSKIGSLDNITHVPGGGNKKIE
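Human K18 P301L fragment (15 uM unlabeled plus 0.24 uM Alexa 594-labeled) in 100 mM sodium acetate pH 7 with compound, aggregation induced by 20 uM heparin for 6 hr at 37 C. ThT (30 uM) added for 1 hr, then Alexa 594 FP read.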
Tau fibril ThT: qHTS for Inhibitors of Tau Fibril Formation, Thioflavin T Binding; Microtubule-associated protein tau (Homo sapiens), P10636; recombinant tau K18 P301L (four-repeat tau fragment), heparin-induced fibrillization, ThT fluorescence; Potency, µM (doses to about 57.4 µM), for the others: top-dose activity, negative = inhibition, actives largely listed as inhibitors; 270,000 compounds, 2.1% hits; AID 1460, 2008; also: nearly all actives have a fitted effect of over 55% in size
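Aggregation was driven by heparin (20 uM final) acting on recombinant tau […] bearing P301L in 100 mM sodium acetate pH 7; fibrils were detected with Thioflavin T.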
Active calls of the source: *; ? = inconclusive; . = no result given; [ ] = remark or other dose. Sampled rows, rich in hits. Any-hit rate of the full collection: about 3%. Unless noted, calls follow the shape of the dose curve; as a rule, active = well fitted curve in the direction sought with a large enough effect; inconclusive = small, poorly fitted or top-dose-only effect, or another doubt; inactive = no such curve, though single readings can be large; an effect the other way counts as inactive or inconclusive. Unless noted, % is scaled to controls: 0 for no effect and ±100 for the full control effect; potency is read from the fitted curve at half-maximal effect.

SMILES	TRb-SRC2 inh	Tau fluor cs	TexasRed fluor	Tau fibril FP	Tau fibril ThT
COc1ccc(OC)c(C2CC(=O)N3CN(c4ccc(C)c(Cl)c4)CSC3=C2C#N)c1 (stereo unspecified)	6.6%	-27.5%	-0.1%	?	28.2µM*
O=C(/C=C/c1ccc(F)cc1)c1ccc(N2CCOCC2)cc1	4.1%	-20.1%	-0.6%	-11.8%	?
CC1(C)CCC2=C(O1)c1ccccc1C(=O)C2=O	?	-23.9%	-7.1%	?	12.6µM*
COc1cc2ncnc(Nc3ccc(F)c(Cl)c3)c2cc1OCCCN1CCOCC1	2.2%	?	-1.4%	39.8µM*	?
Cc1ccc(N/C=C/C(=O)c2sc(-c3ccccc3)nc2C)cc1	0.7%	-27.8%	0.7%	-0.4%	2µM*
COc1cc(-c2nc3ccccn3c2/N=C/c2ccc(F)cc2)ccc1O	-8.6%	-19.6%	-1.7%	-11.2%	?
CCc1ccc2c(c1)C(=O)C(=O)N2CC(=O)Nc1ccc(NC(=O)c2ccccn2)cc1	-0.5%	?	-2.5%	-3.6%	14.1µM*
C=CC(C1=CC(=O)C(OC)=CC1=O)c1ccccc1 (stereo unspecified)	-6.4%	14.1µM*[quencher]	-3.1%	20µM*	15.8µM*
COc1ccc(OC)c(C2C(C#N)=C(N)Oc3c2c(C)nn3-c2cccc(Cl)c2)c1 (stereo unspecified)	-1.5%	?	-4.9%	-0.9%	12.6µM*
O=C1/C(=C/c2ccc(O)c(O)c2)Oc2cc(O)ccc21	-1.7%	?	-14.8%	3.9%	14.1µM*
CCCCCCn1c(O)c(/C=C2\C=NN=C2c2ccccc2)sc1=S	3.8%	0.2%	-0.8%	8.4%	4.3%
COc1ccc(Cn2c(O)c(C=Nc3ccc(O)cc3)c3ccccc3c2=O)cc1	-2.0%[53 µM]	4.47µM*[quencher]	-2.8%[53 µM]	?	?
CCOc1ccccc1CNC(=O)c1cc(-c2ccc(Cl)s2)nc2ccccc12	5.8%	-25.8%	-2.3%	-13.9%	-7.5%
COCCn1c(CCC(=O)Nc2ccc(OC)c(OC)c2)nc2cccnc21	-0.4%	-3.3%	-1.2%	-4.9%	3.0%
COc1ccc(CNc2nc(SCc3ccccc3Cl)nc3ccccc23)cc1	6.4%	-23.6%	-3.9%	-6.3%	-11.8%
Cc1cc(C)cc(NS(=O)(=O)c2ccc3[nH]cc(C(=O)NCc4ccccc4Cl)c(=O)c3c2)c1	-14.5%	?	?	3.16µM*	5.1%
O=C(CC1N=C2c3ccccc3N=C(SCC(=O)Nc3ccccc3F)N2C1=O)NCc1ccc2c(c1)OCO2 (stereo unspecified)	-8.5%	-26.2%	-1.6%	-10.7%	?
COC(CNC(=O)c1ccc2c3c(onc13)-c1ccccc1C2=O)OC	-1.0%	15.8µM*[quencher]	2.8%	?	15.8µM*
Cc1[nH]n(S(=O)(=O)Cc2ccccc2)c(=O)c1N=Nc1ccccc1Cl	-5.1%	-22.3%	-1.8%	10.6%	15.8µM*
Cc1cc(CC(=O)O)c(C)n1-c1ccc(Cl)cc1	1.0%	.	-1.2%	.	.
FC(F)(F)c1cccc(NC(=S)Nc2cccc(NC(=S)Nc3cccc(C(F)(F)F)c3)n2)c1	-7.1%	12.6µM*[quencher]	-1.0%	20µM*	-3.1%
CCNc1ccccc(-c2ccc3ccccc3n2)c1=O	-1.0%	-7.8%	-3.1%	7.8%	?
CN(C)CCCNc1cc(C(C)(C)C)nc2c(-c3ccccc3)cnn12	5.1%	22.4µM*[quencher]	-3.3%	?	?
CC(C)N=c1scc(-c2ccco2)n1/N=C/c1ccc(O)c(O)c1	-0.2%	14.1µM*[quencher]	-1.2%	?	14.1µM*
NC(C(=O)NC1C(=O)N2C(C(=O)O)=C(Cl)CSC12)c1ccccc1 (stereo unspecified)	0.1%	-19.9%	-2.5%	?	14.1µM*
SMILES	TRb-SRC2 inh	Tau fluor cs	TexasRed fluor	Tau fibril FP	Tau fibril ThT
N#CC1(C#N)C2=C(CCCC2)NC(c2ccccc2)C1(C#N)C#N (stereo unspecified)	-0.7%	?	9.1%	?	25.1µM*
Cc1ccc(CCNC(=O)c2ccc(Cn3c(=O)c4cccn4c4cccnc43)cc2)cc1	8.8%	-5.9%	-0.5%	-14.7%	16.5%
COc1ccc(CCNC(=O)Cn2c(=O)c3cccn3c3ccccc32)cc1OC	5.5%	?	0.2%	14.1µM*	-6.2%
COc1ccccc1NC(=O)CC1C(=O)NCCN1C(=O)Nc1ccccc1 (stereo unspecified)	4.9%	-9.0%	2.9%	-3.1%	-6.8%
CCOC(=O)c1c(C)[nH]c(N=Nc2ccc(OC)cc2)c1C	0.7%	3.16µM*[quencher]	-0.3%	?	.
COc1cc(/C=C(/C(=O)c2cccs2)c2nc3ccccc3[nH]2)ccc1O	10.2%	?	1.2%	1.6%	?
Nc1c(C(=O)Nc2ccc(S(=O)(=O)N3CCCC3)cc2)sc2nc3ccc(OC(F)(F)F)cc3cc12	1.4%	-25.1%	9.6%	13.3%	5.62µM*
CC[C@H]1C(c2ccc(F)cc2)=NN(c2ccccc2)[C@@H]1CO	-0.8%	22.4µM*[quencher]	-1.3%	?	?
CCOc1ccc2nc3cc(N)ccc3c(N)c2c1	-1.5%	12.6µM*[quencher]	?	?	7.08µM*
COc1cccc(CNC(=O)CSC2=Nc3ccccc3C3=NC(C(C)C)C(=O)N23)c1 (stereo unspecified)	-7.9%	0.3%	-2.0%	-1.3%	-1.3%
CCOC(=O)C1=C(C)N(c2ccccc2)C(=O)/C1=C\c1ccc(O)c(OC)c1	7.6%	25.1µM*[quencher]	-4.2%	35.5µM*	.
COc1ccc2c(CNCc3ccco3)c(C(=O)O)n(Cc3ccc(F)cc3Cl)c2c1	-4.9%	-11.0%	-0.5%	-5.5%	-9.4%
COC(C1CCCCC1)C(C)C(OCc1cccc(Br)c1)C(C)CO (stereo unspecified)	3.8%[11.2 µM]	-14.0%[11.6 µM]	-1.4%[11.2 µM]	2.7%[11.6 µM]	-7.9%[11.5 µM]
CN=c1nc(-c2ccccc2)n(-c2ccccc2)s1	3.3%	-16.2%	2.2%	?	22.4µM*
COc1cccc(/C=N/Nc2nnc3c(n2)[nH]c2ccccc23)c1OC	0.3%	-2.6%	-2.3%	-2.7%	.
O=C(CSc1nccn1-c1cccc(Cl)c1)Nc1ccc2c(c1)OCO2	-4.3%	-26.6%	1.5%	2.9%	?
O=C(NCC(c1ccc2c(c1)OCO2)N1CCOCC1)c1ccccc1F (stereo unspecified)	1.8%	8.0%	-18.6%	8.7%	7.2%
O=S(=O)(c1ccc2nc(-c3ccccc3)[nH]c2c1)N1CCN(c2ccc(Cl)cc2)CC1	-0.7%	?	-2.1%	?	6.8%
COC(=O)C1=C(C(=O)OC)[C@@H]2Nc3ccccc3[C@@]23C[C@@H](C(=O)OC)N(S(=O)(=O)c2ccc(C#N)cc2)C3=N1	4.6%[11.2 µM]	-6.5%[11.6 µM]	-5.2%[11.2 µM]	-0.1%[11.6 µM]	-1.5%[11.5 µM]
CCOC(=O)c1cc(CC)sc1NC(=O)COc1ccccc1C	?	2.2%	1.58µM*[quencher]	5.1%	0.2%
Cc1nn(C(C)C(=O)NC2CCCCC2)c(=O)c2c1sc1ccccc12 (stereo unspecified)	-0.6%	-22.8%	-0.1%	1.7%	?
CCOC(=O)c1c(-c2ccccc2)csc1NC(=O)c1nc(SCC)ncc1Cl	-5.2%	-21.6%	2.7%	-14.5%	-14.7%

Bioassay records as filed in PubChem BioAssay.
